# From publication PMC5540273 (PLoS ONE, 2017)
# Values joined by “and” are separate entries in the source; they are usually repeats but may differ in a detail not shown here. Equal entries are not always repeated. Where two headings read alike, the source gives them in different places.
# Key:
# AMPK-alpha2 = system: T1, AMPK-alpha2; conditions: concentration: 1 μM, replicates: in singlicate, n = 1
# T1 construct: gene PRKAA2
# ANKK1 = conditions: concentration: 1 μM, replicates: in singlicate; n = 1
# ARK5 = system: T2, ARK5; conditions: concentration: 1 μM, replicates: in singlicate, n = 1
# T2 construct: gene NUAK1
# ASK1 = system: T3, ASK1; conditions: concentration: 1 μM, replicates: in singlicate, n = 1
# T3 construct: gene MAP3K5
# ASK2 = system: T4, ASK2; conditions: concentration: 1 μM, replicates: in singlicate; n = 1
# T4 construct: gene MAP3K6
# AURKA = conditions: concentration: 1 μM, replicates: in singlicate, n = 1
# AURKB = conditions: concentration: 1 μM, replicates: in singlicate, n = 1
# AURKC = conditions: concentration: 1 μM, replicates: in singlicate, n = 1
# AXL = conditions: concentration: 1 μM, replicates: in singlicate, n = 1
# BIKE = system: T5, BIKE; conditions: concentration: 1 μM, replicates: in singlicate, n = 1
# T5 construct: gene BMP2K
# 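Further: KINOMEscan kinase panel screen.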
Structure (SMILES),%Inh (AMPK-alpha2) [%],%Inh (ANKK1) [%],%Inh (ARK5) [%],%Inh (ASK1) [%],%Inh (ASK2) [%],%Inh (AURKA) [%],%Inh (AURKB) [%],%Inh (AURKC) [%],%Inh (AXL) [%],%Inh (BIKE) [%],%Inh (AMPK-alpha2; 1 µM),%Inh (ARK5; 1 µM),%Inh (ASK1; 1 µM),%Inh (AURKA; 1 µM),%Inh (AURKB; 1 µM),%Inh (AURKC; 1 µM),%Inh (AXL; 1 µM),%Inh (BIKE; 1 µM)
CN1c2ccc(CNc3ccc(F)cc3)cc2-c2c(cnn2C)S1(=O)=O,13,0,6,0,3,0,21,0,11,0,,,,,,,,
CC(=O)Nc1ccc(COc2ccc(Nc3ccnc4cc(-c5ccccn5)ccc34)cc2)cc1.Cl [GW440148],11,8,18,10,0,14,67,46,1,8,,,,,,,,
Cl.Cl.Cl.Fc1ccc(-c2ncn(C3CCNCC3)c2-c2ccnc(Nc3ccccc3)n2)cc1 [SB-238039],,0,,,0,,,,,,17% and 0%,9% and 10%,34% and 1%,16% and 36%,25% and 0%,0% and 19%,0% and 44%,0% and 9%
CCc1ccnc(/C=C/c2n[nH]c3cc(Sc4ccccc4C(=O)NC)ccc23)c1,0,0,11,0,0,77,94.5,97.3,45,34,,,,,,,,
Cc1nnc(-c2ccc3occ(-c4ccc(C(C)O)cc4)c3c2)o1 (centres unmarked),14,3,35,0,11,13,27,23,3,18,,,,,,,,
